# Screening results as filed in PubChem BioAssay.
# Rows were chosen to be rich in hits. Some 1.6% of all compounds tested hit in one or more screens of this group.
# hERG WT inh: KCNH2 (human, wildtype) channel inhibition | U2OS, BacMam KCNH2, thallium flux FluxOr; hits give low values | hit rate 0.37% among 340,000 | Q12809 | activity change, % at 1.84 µM;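 active means maximum activity change below -70%; inconclusive means maximum activity change between -70% and -50%; inactive means maximum activity change above -50%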; further: on the % scale 0 is the no-effect control and ±100 the full control effect
# Target sequence (Q12809 whole entry, looked up): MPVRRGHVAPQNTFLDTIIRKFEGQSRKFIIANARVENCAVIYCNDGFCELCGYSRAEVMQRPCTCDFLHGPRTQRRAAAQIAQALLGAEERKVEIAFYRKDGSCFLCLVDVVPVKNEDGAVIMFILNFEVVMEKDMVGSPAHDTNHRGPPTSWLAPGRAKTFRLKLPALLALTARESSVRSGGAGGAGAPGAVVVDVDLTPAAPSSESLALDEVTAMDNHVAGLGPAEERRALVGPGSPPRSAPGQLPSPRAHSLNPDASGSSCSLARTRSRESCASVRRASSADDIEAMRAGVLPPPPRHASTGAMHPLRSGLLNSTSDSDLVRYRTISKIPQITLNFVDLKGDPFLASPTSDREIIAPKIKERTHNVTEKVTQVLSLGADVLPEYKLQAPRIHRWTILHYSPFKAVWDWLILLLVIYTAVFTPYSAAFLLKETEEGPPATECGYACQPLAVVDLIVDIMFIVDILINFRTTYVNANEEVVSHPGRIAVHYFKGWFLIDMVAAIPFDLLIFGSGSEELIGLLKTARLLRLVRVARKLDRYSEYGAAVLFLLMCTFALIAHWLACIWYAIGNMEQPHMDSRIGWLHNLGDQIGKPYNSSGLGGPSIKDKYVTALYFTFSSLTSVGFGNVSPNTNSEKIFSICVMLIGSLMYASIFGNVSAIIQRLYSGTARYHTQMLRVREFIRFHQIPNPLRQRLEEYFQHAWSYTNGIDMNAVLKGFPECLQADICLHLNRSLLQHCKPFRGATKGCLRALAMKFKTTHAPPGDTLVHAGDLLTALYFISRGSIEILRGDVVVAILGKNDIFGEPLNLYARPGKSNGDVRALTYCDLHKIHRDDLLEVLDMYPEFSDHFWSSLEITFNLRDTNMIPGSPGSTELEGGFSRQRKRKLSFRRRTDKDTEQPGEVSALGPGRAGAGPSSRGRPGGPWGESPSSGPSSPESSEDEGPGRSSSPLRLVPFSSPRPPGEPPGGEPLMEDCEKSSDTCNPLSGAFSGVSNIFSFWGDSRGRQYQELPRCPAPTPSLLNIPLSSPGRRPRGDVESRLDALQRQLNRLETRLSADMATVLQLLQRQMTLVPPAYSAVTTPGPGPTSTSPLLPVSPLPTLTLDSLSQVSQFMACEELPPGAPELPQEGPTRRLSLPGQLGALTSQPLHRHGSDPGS
#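 U2OS cells transduced with wild-type KCNH2 virus are loaded with FluxOr dye for 45 min, and thallium flux is measured in kinetic reads before and after stimulation buffer. Rate constants are normalized to DMSO controls.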
# gsp antagonist: antagonists of gsp mutant (McCune-Albright syndrome); hit rate 0.4% among 340,000; Potency, µM (titrated, usually from 76.9 µM), inactives show top-dose activity change, negative = inhibition, actives largely listed as inhibitors; gsp-mutant cells, cAMP HTRF, 30 min; calls by dose curve; cell line not stated here;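 further: intracellular cAMP measured with PDE inhibitor Ro 20-1724 present during compound exposure; potency means the concentration at half of the fitted maximal effect; on the % scale 0 is the no-effect control and ±100 the full control effect; nearly all actives have a fitted effect of over 65% in size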
#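 Cells in G418 medium, seeded 16-24 h, 37C; buffer exchange to DPBS + 1 mM CaCl2, 0.5 mM MgCl2, 0.05% BSA; cpds in DMSO + […] (300 uM stock), 30 min 37C; HTRF cAMP detection.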
# KCNH2 3.1 inh: blocks the human KCNH2 3.1 channel isoform. hit rate 0.95% among 340,000. AID 720553. U2OS KCNH2 3.1, thallium flux FluxOr; hits give low values. activity change, % (tested at about 1.8 µM);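 active means maximum activity change below -70%; inconclusive means maximum activity change from -70% to -50%; inactive means maximum activity change above -50%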;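 further: thallium influx rate constant from kinetic fluorescence after stimulation buffer; on the % scale 0 is the no-effect control and ±100 the full control effect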
#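 Kinetic fluorescence (2 min after stimulation buffer) measures Tl+ influx through KCNH2 3.1 expressed by viral transduction in U2OS cells; the rate constant is normalized against DMSO controls serving as positive and negative references.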
# gsp ag: gsp mutant agonism. gsp mutant cells, cAMP HTRF, 30 min. hit rate 0.13% among 340,000. Potency, µM (titrated, usually from 76.9 µM), for the others: at the top dose activation (cAMP increase), hits mostly activators; active means well fitted activation curve with a large enough effect; inconclusive means small, poorly fitted or top-dose-only effect, or another doubt; inactive means no such curve, though single readings can be large or run the other way; cell line not stated here;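 further: phosphodiesterase inhibitor Ro 20-1724 added with compounds to block cAMP breakdown; potency means the concentration at half of the fitted maximal effect; nearly all actives have a fitted effect of over 60% in size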
#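 Cells in DMEM/10% FBS with G418 were pretreated with compounds in DMSO plus […] (300 uM stock) for 30 min at 37C. cAMP was measured by HTRF (cAMP-d2 plus anti-cAMP antibody-K) after 30 min at room temperature.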
# pAkt inh: blocks phosphorylation of Akt. Neuro2A IGF-stimulated pAkt S473 HTRF, 20 min; hits give low values. activity change, % for hits at 50 µM. hit rate 0.32% among 360,000; in the data active means activity change below about -80%; inconclusive means mostly about -51% to -80%; further: on the % scale 0 is the no-effect control and ±100 the full control effect
#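 Single-point screen (50 µM final compound) in Neuro2A cells stimulated 20 min with 6 nM IGF at 37 deg C. After lysis, Ser473-phosphorylated Akt read by HTRF (ex 330 nm, em 615/665 nm) as the 665/615 ratio.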
# Glioma ERSR ind: inducers of ER stress response in human glioma cells | hit rate 0.02% among 420,000 | Potency, µM, inactives show top-dose activation, hits mostly activators | U87-MG GRP78 promoter luciferase reporter, 16 h; active means well fitted activation curve with a large enough effect; inconclusive means small, poorly fitted or top-dose-only effect; inactive means no such curve, though single readings can be large or run the other way; further: potency means the concentration at half of the fitted maximal effect; series mostly up to about 76 µM; % of control where 0% means no effect; nearly all actives have a fitted effect of over 35% in size
#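 Stably transfected U87-MG glioma cells carrying a GRP78-based luciferase sensor; 16 h compound incubation. Luminescence end-point read 10 min after Bright-Glo addition at room temperature.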
# * = called active by the depositor; i = inactive; ? = inconclusive; · = no result shown; [ ] = dose if it differs, or a comment.
SMILES,hERG WT inh,gsp antagonist,KCNH2 3.1 inh,gsp ag,pAkt inh,Glioma ERSR ind
CCn1c(-c2ccccc2F)nc2cc(NC(C)=O)cc(C(=O)NC(c3ccccn3)C(F)(F)F)c21 (stereo not given),·,·,·,·,·,0%
CC(C)Oc1ccc(CN2CCC(n3nccc3NC(=O)CCc3ccccc3)CC2)cc1,-32,7%,-106*,?,i,-5%
CCOC(=O)C(C)(C)n1nnc(-c2ccc([N+](=O)[O-])cc2)n1,-4,-2%,-83*,-14%[15.4 µM],i,5%
O=C(NCc1ccc(C(F)(F)F)cc1)C12CN(Cc3ccccc3)CC1C(c1cccc([N+](=O)[O-])c1)=NO2 (stereo not given),-15,-2%,-27,·,i,-4%
COc1ccc(N(C)S(=O)(=O)c2cccc(C(=O)Nc3ccc4c(c3)OCCO4)c2)cc1,0,-17%,-1,?,i,-4%
CC(C)(C)n1ncc2c(=O)n(Cc3ccc(F)cc3)cnc21,·,·,·,·,·,2%
CCOC(=O)C1(Cc2ccccc2C(F)(F)F)CCN(CCCn2cccn2)CC1,31,4%,-5,-19%,i,-2%
CN1CCN(C(=O)c2cc3c(=O)n4ccccc4nc3s2)CC1,2,14%,5,13µM*,i,1%
CCOc1ccc(NC(=O)c2ccc(F)c(S(=O)(=O)N3CCN(c4ccccn4)CC3)c2)cc1,3,?,-71*,-10%,i,0%
O=C(NCc1ccccn1)C(=O)N/N=C/c1ccc2c(c1)OCO2,-7,0%,-106*,?,i,4%
COc1ccc(NC(=O)C2CCN(C(=O)[C@@H]3Cc4ccccc4CN3)CC2)cc1,16,10%,-114*,10%,i,7%
COc1cc(OC)cc(C(=O)OCC(=O)Nc2nnc(-c3ccccc3)o2)c1,3,-11%,18,10%[15.4 µM],i,-4%
CC(C)CN1C(=O)c2ccc(C(=O)Nc3ccncc3)cc2C1=O,0,28µM*,-16,-65%,i,-6%
CSc1ccc(CN2CCCC(CNC(=O)c3ccc(F)cc3)C2)cc1 (stereo not given),0,16%,-78*,16%[15.4 µM],i,-11%
COCc1c(C(=O)NC2CCCC2)cnn1-c1nccc(-c2ccco2)n1,·,·,·,·,·,0%
C/C(=N\NC(=O)c1ccc(Br)cc1)c1ccccc1,29,12%,-26,15%,-111%*,-4%
Clc1ccc(Cl)c(OCCCCNCc2ccccc2)c1,1,7%,-93*,6%,i,-10%
C/C(=N\NC(=O)c1cccnc1)c1ccc(Br)cc1,3,2%,-24,-61%,i,7%
COc1ccc(NC(=O)CCn2cccc2)cc1,-9,10%,-78*,12%,i,2%
COc1ccc([C@@H]2[C@@H]3C(=O)N(C(C)(C)C)C(=O)[C@@H]3[C@]3(Cc4ccccc4)C(=O)N(c4cccc(F)c4)C(=O)N23)cc1,5,-1%,-74*,?,i,-5%
Cc1cccc(NC(=O)C2=C(O)c3ccccc3N(C)S2(=O)=O)c1,-8,25µM*,-1,18%,i,5%
CCOc1cccc(CN2CCCC(C(=O)c3cc(Cl)ccc3OC)C2)c1O (stereo not given),-105*,-22%,-115*,-30%,i,-1%
CCOC(=O)CN1C(=O)N[C@@H](c2ccccc2)[C@H](C(C)=O)[C@H]1C,-12,11%,-82*,4%,i,-2%
COc1ccc(CC2(CO)CCN(Cc3cnn(-c4ccccc4OC)c3)CC2)cc1,25,7%,-24,12%,i,-1%
CC(COc1ccccc1)N1CCC(CO)(Cc2ccccc2)CC1 (stereo not given),13,-1%,-72*,-38%,i,-3%
SMILES,hERG WT inh,gsp antagonist,KCNH2 3.1 inh,gsp ag,pAkt inh,Glioma ERSR ind
CCCN1C(=O)c2ccc(C(=O)Nc3nccs3)cc2C1=O,-10,-13%,-2,-8%,-111%*,1%
COc1cc(=O)n2c(c1C(=O)NCc1ccco1)CCN(Cc1c(F)cccc1F)CC2,·,·,·,·,·,-3%
O=c1cc(-c2ccccc2)[nH]c2ccc(F)cc12,-12,18%,-98*,29%,i,4%
COc1ccc(N2CCN(CCCn3c(=S)[nH]c4ccccc4c3=O)CC2)cc1,-118*,-7%,-80*,-6%,i,-3%
Cc1cc(NC(=O)CCC(=O)N(c2ccccc2)C(C(=O)NC2CCCC2)c2cccs2)no1 (stereo not given),4,-6%,-186*,0%,i,-3%
O=C(CSc1nnc(-c2cccc(Br)c2)o1)NCC1CCCO1 (stereo not given),-218*,·,-174*,-60%,i,1%
CCCC(C)C(=O)Nc1cccc(NC(C)=O)c1 (stereo not given),-21,11%,-92*,-1%,i,-1%
COc1ccc(/C(O)=C/C(=O)C(=O)Nc2c(C)n(C)n(-c3ccccc3)c2=O)cc1,-119*,-15%,31,-36%,i,0%
O=C(Cn1nnc(-c2ccccc2F)n1)N1CCCCC1,-7,4%,-134*,7%,i,-2%
CCn1c(C)cc(/C=C2/NC(=O)N(Cc3ccccc3F)C2=O)c1C,i,-14%,6,?,i,2%
Cc1cc(CNC(=O)c2cnn(-c3nccc(-c4cc(C)sc4C)n3)c2C2CC2)on1,·,·,·,·,·,7%
C=CCn1c(Cc2csc(N)n2)nnc1SCC(=O)Nc1ccc(C(=O)OCC)cc1,-5,-2%,2,-40%,i,-3%
Oc1cc2cc(-c3csc(-c4ccc(F)cc4)n3)cc3c2n1CCC3,·,·,·,·,·,1%
CC1(C)CC(O)CC(C)(C)N1CC(O)COCc1ccccc1 (stereo not given),3,2%,-81*,?,i,-6%
CCS(=O)(=O)NCc1c(C)ncc2c1CCN(C(=O)c1csc(-c3cccs3)n1)C2,·,·,·,·,·,1%
COCC1=C(C(=O)OC(C)OC(=O)OC(C)C)N2C(=O)C(NC(=O)/C(=N\OC)c3csc(N)n3)C2SC1 (stereo not given),·,·,·,·,·,-4%
O=C(Oc1ccc(OC(=O)N2CCOCC2)cc1)c1ccccc1,-152*,11%,-20,6%,i,-1%
O=C(C[n+]1cccc2cc(Cl)ccc21)c1ccc2c(c1)CCCC2,·,·,·,·,·,-3%
Cc1cccc(CCNC(=O)CCCOc2cc(=O)n(C)c3ccccc23)c1,-6,-19%,-1,-6%[15.4 µM],i,5%
COc1ccc(-n2c(=S)[nH]c3cc(C(=O)Nc4ccc(F)cc4)ccc3c2=O)c(OC)c1,-4,40µM*,20,5%,i,-6%
CCn1c2ccccc2c2cc(NC(=O)COC(=O)c3cccc(S(=O)(=O)NC)c3)ccc21,-1,-15%,2,?,i,1%
O=C1CC[C@@H](C(=O)NCC2Cc3cc(Cl)cc(-c4ccc5[nH]ccc5c4)c3O2)N1 (stereo not given in full),·,·,·,·,·,-2%
